# From PubChem BioAssay (NCATS)
# Values joined by “and” are separate entries in the source; they are usually repeats but may differ in a detail not shown here. Identical values can stand only once. Results filed as inconclusive are left out. Active and inactive are the calls of the source. The call rests on the fitted dose curve; in most records, active means well fitted curve in the direction sought with a large enough effect; inconclusive means small, poorly fitted or top-dose-only effect, or another doubt; inactive means no such curve, though single readings can be large; an effect the other way counts as inactive or inconclusive.
# Key:
# [1] = qHTS Assay for Identifying Gametocytocidal Compounds (AID 743244);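 further: actives lower the fluorescent signal which means gametocytes are killed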; conditions: P. falciparum 3D7 stage III-V gametocytes, alamarBlue, 72 h; max response: stronger effect = lower value
# How it was run: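 Fluorescence at Ex 525/Em 598 nm, recorded 24 h after alamarBlue addition, reports residual metabolic activity of 3D7 gametocytes (stages III–V) following 72 h compound exposure at 37 °C, 5% CO2.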
# [2] = qHTS assay for cell viability of HEK293 cells (AID 743288); conditions: ATP luminescence (CellTiter-Glo), 18 h, stronger effect = lower value; further: nearly all actives have a fitted effect of over 50% in size
# How it was run: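 HEK293 parental, 2,000 cells/well; ≥5 h pre-incubation 37 C; pintool compound addition; 18 h, 37 C; CellTiter-Glo 30 min RT; luminescence read.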
# [3] = qHTS assay for cell viability of the p53RE-bla HCT-116 cell line (AID 743292); further: nearly all actives have a fitted effect of over 55% in size
# How it was run: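 Viability of compound-treated p53RE-bla HCT-116 cells is taken from ATP-dependent luciferase luminescence. Treatment lasts 16 h at 37 C after a 5 h settling period; detection follows 30 min at room temperature.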
# On the % scale 0 is the no-effect control and ±100 the full control effect.
SMILES,max response [1],max response [2],Potency [3]
Cc1cc(C(C)(C)C)c(O)c(C(C)(C)C)c1,-17.9% (inactive),-0.0848% (inactive) and 0.626% (inactive),inactive
Oc1ccccc1,2.14% (inactive),-3.62% (inactive) and -6.12% (inactive) and 4.72% (inactive),inactive
C=CCOc1cc(Cl)ccc1C(=O)NCCN(CC)CC,9.51% (inactive),,
O=C(Oc1ccccc1)c1cccc(C(=O)Oc2ccccc2)c1,-7.52% (inactive),-18.4% (inactive),inactive
c1ccc2occc2c1,-7.52% (inactive),-2.02% (inactive) and -29.2% (inactive) and -7.14% (inactive),inactive
COc1cc(C=O)ccc1O,16.9% (inactive),-1.87% (inactive) and -5.65% (inactive),inactive
OCc1c[nH]c2ccccc12,,5.55% (inactive),inactive
C[N+]1(C)CCC(OC(=O)C(O)(c2ccccc2)C2CCCC2)C1 (centres undefined),-10.9% (inactive) and -9.67% (inactive),,
